# Key:
# Test in all cases: DAPPL (digital affinity profiling via proximity ligation, sequencing); 10 mM Tris-HCl pH 7.5, 50 mM NaCl, 1 mM DTT, 4% glycerol, room temperature, 30 min; GST-TFs on glutathione beads, 16-mer random dsDNA library, 0.1% formaldehyde crosslink after washing; high values mean tight binding
# Settings in all cases: protein: recombinant; tags: N-terminal GST; dsDNA, one strand shown
# FLI1 = biological target: T1, FLI1 (Homo sapiens, UniProt Q01543 1-452)
# T1 sequence: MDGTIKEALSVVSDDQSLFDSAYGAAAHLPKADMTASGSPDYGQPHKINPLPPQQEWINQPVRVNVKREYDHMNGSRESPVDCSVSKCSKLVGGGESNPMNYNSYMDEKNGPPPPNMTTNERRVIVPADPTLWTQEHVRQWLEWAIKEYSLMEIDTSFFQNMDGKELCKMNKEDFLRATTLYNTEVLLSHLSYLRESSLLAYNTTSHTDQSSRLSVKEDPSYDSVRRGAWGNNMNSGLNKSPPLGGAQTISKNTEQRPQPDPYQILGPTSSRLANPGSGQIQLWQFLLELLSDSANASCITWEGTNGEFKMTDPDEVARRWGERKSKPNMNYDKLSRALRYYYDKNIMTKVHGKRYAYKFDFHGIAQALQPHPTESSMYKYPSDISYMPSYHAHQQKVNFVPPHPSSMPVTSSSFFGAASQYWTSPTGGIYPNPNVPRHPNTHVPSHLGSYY
# How it was run: (§1)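 Binding signal is defined as a hexamer's read frequency for one factor over its frequency for the tag-only sample. To obtain reads, GST-fused human transcription factors were expressed in yeast, captured on glutathione beads, barcoded with DNA and pooled with that sample. Pools met 200 nmole of a 16-mer random double-stranded DNA library in Tris/NaCl/DTT/glycerol buffer for 30 min at room temperature before washing, 0.1% formaldehyde crosslinking, proximity ligation (BsaI/T4 ligase, 1 h, 37 °C), PCR and Illumina NextSeq500 sequencing.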
# ELK1 = biological target: T2, ELK1 (Homo sapiens, UniProt P19419 1-428)
# T2 sequence: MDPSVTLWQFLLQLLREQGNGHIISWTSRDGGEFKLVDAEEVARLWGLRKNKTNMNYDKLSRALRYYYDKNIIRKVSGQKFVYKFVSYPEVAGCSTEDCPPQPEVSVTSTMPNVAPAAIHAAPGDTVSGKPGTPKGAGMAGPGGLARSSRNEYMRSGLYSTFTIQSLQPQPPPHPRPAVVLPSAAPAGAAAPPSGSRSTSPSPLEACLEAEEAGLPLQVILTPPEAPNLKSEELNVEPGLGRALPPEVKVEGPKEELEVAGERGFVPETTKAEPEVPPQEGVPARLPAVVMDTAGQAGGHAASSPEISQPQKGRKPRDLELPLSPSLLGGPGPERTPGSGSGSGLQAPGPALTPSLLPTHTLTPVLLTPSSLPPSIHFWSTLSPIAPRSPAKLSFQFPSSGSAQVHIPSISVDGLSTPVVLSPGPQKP
# How it was run: as §1
# GABPA = biological target: T3, GABPA (Homo sapiens, UniProt Q06546 1-454)
# T3 sequence: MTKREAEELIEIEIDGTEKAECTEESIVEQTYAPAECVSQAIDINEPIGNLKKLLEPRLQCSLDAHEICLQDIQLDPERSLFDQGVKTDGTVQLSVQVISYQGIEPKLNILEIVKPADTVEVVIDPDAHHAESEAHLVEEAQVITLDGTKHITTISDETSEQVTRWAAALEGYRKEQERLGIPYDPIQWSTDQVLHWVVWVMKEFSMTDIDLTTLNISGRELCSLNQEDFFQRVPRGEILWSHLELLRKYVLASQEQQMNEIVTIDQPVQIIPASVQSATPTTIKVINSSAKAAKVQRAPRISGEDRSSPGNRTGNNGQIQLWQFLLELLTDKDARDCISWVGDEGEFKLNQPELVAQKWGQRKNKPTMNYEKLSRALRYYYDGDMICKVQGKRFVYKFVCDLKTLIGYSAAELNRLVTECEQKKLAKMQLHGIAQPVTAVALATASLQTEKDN
# How it was run: as §1
# ERG = biological target: T4, ERG (Homo sapiens, UniProt P11308 1-479)
# T4 sequence: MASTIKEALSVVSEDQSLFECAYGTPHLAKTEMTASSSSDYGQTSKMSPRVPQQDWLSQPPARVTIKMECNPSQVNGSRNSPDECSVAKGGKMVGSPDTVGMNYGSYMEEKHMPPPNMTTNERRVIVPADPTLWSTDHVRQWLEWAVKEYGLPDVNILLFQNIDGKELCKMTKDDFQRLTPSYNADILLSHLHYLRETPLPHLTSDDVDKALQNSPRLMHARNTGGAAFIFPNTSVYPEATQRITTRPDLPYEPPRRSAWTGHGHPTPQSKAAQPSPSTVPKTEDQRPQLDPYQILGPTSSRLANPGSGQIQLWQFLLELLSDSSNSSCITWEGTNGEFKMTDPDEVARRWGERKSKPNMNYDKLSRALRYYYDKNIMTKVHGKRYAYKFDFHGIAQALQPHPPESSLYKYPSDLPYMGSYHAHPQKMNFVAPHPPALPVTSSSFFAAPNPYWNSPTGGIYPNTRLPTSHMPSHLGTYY
# How it was run: as §1
# ELF1 = ELF1 (Homo sapiens, UniProt P32519 1-619)
# ELF1, sequence (P32519 whole entry): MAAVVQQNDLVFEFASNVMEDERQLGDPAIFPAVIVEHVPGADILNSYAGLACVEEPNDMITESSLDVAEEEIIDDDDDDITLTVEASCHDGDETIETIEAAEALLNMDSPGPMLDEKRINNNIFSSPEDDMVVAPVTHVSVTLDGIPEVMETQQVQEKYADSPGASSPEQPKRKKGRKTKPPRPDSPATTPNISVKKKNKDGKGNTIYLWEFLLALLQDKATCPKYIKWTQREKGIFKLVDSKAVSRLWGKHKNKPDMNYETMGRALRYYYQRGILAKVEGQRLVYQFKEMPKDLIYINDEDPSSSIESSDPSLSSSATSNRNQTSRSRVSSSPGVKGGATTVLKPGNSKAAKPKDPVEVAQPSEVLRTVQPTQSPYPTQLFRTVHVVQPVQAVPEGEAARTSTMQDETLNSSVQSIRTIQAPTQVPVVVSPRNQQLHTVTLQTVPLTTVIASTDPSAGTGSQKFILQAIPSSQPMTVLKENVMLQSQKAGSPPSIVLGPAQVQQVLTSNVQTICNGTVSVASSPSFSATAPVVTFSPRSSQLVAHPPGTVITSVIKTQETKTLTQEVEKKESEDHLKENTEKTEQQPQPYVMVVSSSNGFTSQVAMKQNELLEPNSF
# How it was run: as §1
# EHF = biological target: T5, EHF (Homo sapiens, UniProt Q9NZC4 1-300)
# T5 sequence: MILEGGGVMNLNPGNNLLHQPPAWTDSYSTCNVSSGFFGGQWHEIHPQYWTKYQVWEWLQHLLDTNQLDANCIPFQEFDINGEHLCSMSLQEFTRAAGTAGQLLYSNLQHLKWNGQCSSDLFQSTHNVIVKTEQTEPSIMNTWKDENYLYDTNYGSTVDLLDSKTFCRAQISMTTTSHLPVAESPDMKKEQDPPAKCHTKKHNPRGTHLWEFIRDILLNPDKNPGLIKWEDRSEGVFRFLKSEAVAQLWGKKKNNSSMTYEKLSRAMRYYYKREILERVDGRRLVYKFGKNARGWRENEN
# How it was run: as §1
# SPI1 = SPI1 (Homo sapiens, UniProt P17947 1-270)
# How it was run: as §1
# SPIB = SPIB (Homo sapiens, UniProt Q01892 1-262)
# SPIB, sequence (Q01892 whole entry): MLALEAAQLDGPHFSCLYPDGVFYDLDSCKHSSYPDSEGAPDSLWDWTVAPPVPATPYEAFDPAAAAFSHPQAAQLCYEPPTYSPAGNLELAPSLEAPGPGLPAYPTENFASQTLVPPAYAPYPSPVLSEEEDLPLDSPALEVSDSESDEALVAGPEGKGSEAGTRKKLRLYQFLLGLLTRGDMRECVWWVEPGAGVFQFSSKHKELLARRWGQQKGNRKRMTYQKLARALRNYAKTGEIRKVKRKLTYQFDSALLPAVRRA
# How it was run: as §1
# ELK3 = biological target: T6, ELK3 (Homo sapiens, UniProt P41970 1-407)
# T6 sequence: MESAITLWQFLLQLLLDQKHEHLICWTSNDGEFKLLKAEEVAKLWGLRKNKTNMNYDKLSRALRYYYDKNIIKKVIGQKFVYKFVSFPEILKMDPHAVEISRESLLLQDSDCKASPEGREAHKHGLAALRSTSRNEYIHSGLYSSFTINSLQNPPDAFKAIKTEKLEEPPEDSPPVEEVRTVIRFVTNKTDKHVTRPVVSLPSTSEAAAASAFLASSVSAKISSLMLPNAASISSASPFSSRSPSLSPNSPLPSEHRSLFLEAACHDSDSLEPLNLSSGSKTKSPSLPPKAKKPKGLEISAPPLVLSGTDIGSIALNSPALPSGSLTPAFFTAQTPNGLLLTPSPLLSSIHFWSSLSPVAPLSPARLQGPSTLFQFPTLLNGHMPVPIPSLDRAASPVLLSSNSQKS
# How it was run: as §1
# ETV5 = ETV5 (Homo sapiens, UniProt P41161 1-510)
# ETV5, sequence (P41161 whole entry): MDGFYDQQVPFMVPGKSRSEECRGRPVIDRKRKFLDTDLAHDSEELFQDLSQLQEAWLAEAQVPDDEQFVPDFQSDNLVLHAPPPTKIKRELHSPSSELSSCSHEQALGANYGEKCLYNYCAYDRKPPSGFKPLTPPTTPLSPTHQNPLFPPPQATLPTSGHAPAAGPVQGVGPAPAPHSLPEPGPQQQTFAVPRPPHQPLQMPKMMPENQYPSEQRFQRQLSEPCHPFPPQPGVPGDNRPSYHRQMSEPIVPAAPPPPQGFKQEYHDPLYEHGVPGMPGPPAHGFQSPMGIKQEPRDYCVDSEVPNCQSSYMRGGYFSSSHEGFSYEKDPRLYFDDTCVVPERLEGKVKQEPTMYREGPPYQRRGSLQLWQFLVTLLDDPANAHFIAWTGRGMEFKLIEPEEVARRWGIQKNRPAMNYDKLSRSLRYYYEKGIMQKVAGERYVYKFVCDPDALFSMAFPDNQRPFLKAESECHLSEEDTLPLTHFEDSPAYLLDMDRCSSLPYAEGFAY
# How it was run: as §1
sequence,measurement,setting,value
GCCTGC,binding signal,FLI1,"1.03 fold enrichment (6-mer frequency, TF over GST control)"
same,binding signal,ELK1,"1.13 fold enrichment (6-mer frequency, TF over GST control)"
same,binding signal,GABPA,"1.07 fold enrichment (6-mer frequency, TF over GST control)"
same,binding signal,ERG,"1.03 fold enrichment (6-mer frequency, TF over GST control)"
same,binding signal,ELF1,"1.13 fold enrichment (6-mer frequency, TF over GST control)"
same,binding signal,EHF,"1.19 fold enrichment (6-mer frequency, TF over GST control)"
same,binding signal,SPI1,"1.06 fold enrichment (6-mer frequency, TF over GST control)"
same,binding signal,SPIB,"1.18 fold enrichment (6-mer frequency, TF over GST control)"
same,binding signal,ELK3,"1.08 fold enrichment (6-mer frequency, TF over GST control)"
same,binding signal,ETV5,"1.05 fold enrichment (6-mer frequency, TF over GST control)"

# Reference: paper PMC7862700, “An all-to-all approach to the identification of sequence-specific readers for epigenetic DNA modifications on cytosine”
